Results reported in PubChem BioAssay (NCI).
About 83,000 compounds went through this panel and 20% of them were active in at least one assay; those are over-represented in the sample as a whole.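 Note: values are percent growth. 100 is the growth of untreated cells, values between 100 and 0 indicate rising inhibition; between -100 and 0 indicates cell death.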 Activity calls are given as the source filed them. The calls were made as follows: active = growth percent below 10; inactive = the rest.

Each molecule was assayed on HL-60(TB) leukemia (assay: NCI-60 one-dose screen, 48 h (100 = growth as untreated, 0 = no growth, -100 = all killed)). Settings: 10 µM unless noted.
With `O=S(=O)(c1ccc(NC(=S)NC23CC4CC(CC(C4)C2)C3)cc1)N1CCCCC1` the growth was -29.2% (active). `COc1ccc(C(=O)/C=C/c2cc3ccccc3[nH]c2=O)cc1` was tested, and the growth was 33.7% (inactive). For `CC(NC(N)=S)c1ccccc1` (stereo not given), the growth was 96.7% (inactive). With `Nc1ncnc2c1c(-c1ccc(Oc3ccccc3)cc1)nn2C[C@@H]1SSC[C@H]1O` the growth was -27.5% (active). In the case of `COc1ccc(/C=C(/C(=O)N2CCN(c3ccccc3)CC2)c2cc(OC)c(OC)c(OC)c2)cc1N`, the growth is reported as -37.5% (active).
